A selection: hits, their analogues and other compounds. The true share with any hit is near 19%.
DT40 TDP1 CPT = DT40-hTDP1 cell growth loss with CPT; chicken DT40 Tdp1-/-;hTDP1 cells + 20 nM CPT, ATP luminescence, 48 h; Potency, µM (doses to about 46.2 µM), for the others: at the top dose activity change, negative = growth inhibition, usual class: inhibitors; 12% of 420,000 active; AID 686979; further: potency means the concentration at half of the fitted maximal effect; nearly all actives have a fitted effect of over 55% in size
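Chicken DT40 Tdp1-/- cells stably complemented with human TDP1 were seeded at 400 cells/well in medium containing 20 nM camptothecin, exposed to pin-transferred compounds, and grown at 37 °C for at least 48 hr. Viability was read as ATP luminescence.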
HT1080 IDH1KD tx = kills HT-1080 cells with IDH1 knockdown | Potency, µM (top dose mostly 46.1 µM), inactives show at the highest dose activity, negative = toxicity, hits mostly cytotoxic | AID 686971 | 2% of 360,000 active | HT-1080 IDH1 knockdown viability, ATP luminescence, 48 h;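 further: potency means the concentration at half of the fitted maximal effect; 0% = DMSO wells and -100% = cell-free medium wells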
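Cytotoxicity counter-line: IDH1KD HT-1080, 48 h, CellTiter-Glo. Curves classed by r2, magnitude and activity.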
TDP1 cell noCPT = qHTS for Inhibitors of human tyrosyl-DNA phosphodiesterase 1 (TDP1): qHTS in cells in absence of CPT. DT40 Tdp1-/- hTDP1 cells, no CPT, ATP luminescence, 48 h. Potency, µM (highest dose often 46.2 µM), for inactives: at the top dose activity change, negative = growth inhibition, usual class: inhibitors. 15% of 420,000 active. AID 686978, 2013; further: potency means the concentration at half of the fitted maximal effect; nearly all actives have a fitted effect of over 55% in size
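Camptothecin absent (DMSO only). Human TDP1-complemented DT40 knockout cells, 400 cells/well, 37 °C for minimum 48 hr; ATP measured via CellTiter-Glo, 30 min dark incubation, luminescence.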
uPA generation = inhibitors of cell surface uPA generation; AID 540303; 0.31% of 330,000 active; cell surface uPA generation assay, qHTS; Potency, µM (highest dose often 38.3 µM), without a hit: at the highest dose activity change, negative = inhibition, usual class: inhibitors; active means well fitted inhibition curve with a large enough effect; inconclusive means small, poorly fitted or top-dose-only effect; inactive means no such curve, though single readings can be large or run the other way; tested in mouse RAW 264.7 cells; further: potency means the concentration at half of the fitted maximal effect; nearly all actives have a fitted effect of over 55% in size
IL-1B inflam inh = inflammasome signaling inhibition, IL-1 beta readout. AID 743279. 4.7% of 360,000 active. THP-1 LPS/ATP IL-1B secretion, AlphaLISA, 16 h; stronger effect = lower value. activity change, % at 57.5 µM; in the data active means activity change below about -50%; inconclusive means mostly about -30% to -49%
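THP-1 cells pretreated 1 hr with compounds (up to 57.5 uM final), then stimulated with LPS (250 ng/mL final) plus ATP (1.25 mM final); secreted IL-1B measured by AlphaLISA after 16 hr, decreased signal indicating inhibition.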
HT1080NT lethal = kills 2HG-producing HT-1080-NT fibrosarcoma cells. HT-1080-NT fibrosarcoma viability, CellTiter-Glo ATP luminescence, 48 h. Potency, µM (top dose mostly 46.1 µM), inactives show at the highest dose activity, negative = less viability, usual class: cytotoxic. 1.6% of 360,000 active;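 further: NT is the 2HG producing partner of a matched IDH1 knockdown line; potency means the concentration at half of the fitted maximal effect; 0% = DMSO-treated cells and -100% = media-only wells without cells; nearly all actives have a fitted effect of over 55% in size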
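Read-out is CellTiter-Glo luminescence after 10 minutes at room temperature, following 48 hours' compound treatment of HT-1080-NT cells (750 cells/well, RPMI, 5% FBS, 37 degrees C).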
The depositor's hits bear a star; ? = inconclusive; nt = not tested or not shown. Unless noted, the call rests on the fitted dose curve; in most records, active means well fitted curve in the direction sought with a large enough effect; inconclusive means small, poorly fitted or top-dose-only effect, or another doubt; inactive means no such curve, though single readings can be large; an effect the other way counts as inactive or inconclusive. Unless noted, on the % scale 0 is the no-effect control and ±100 the full control effect.

SMILES | DT40 TDP1 CPT | HT1080 IDH1KD tx | TDP1 cell noCPT | uPA generation | IL-1B inflam inh | HT1080NT lethal
O=C(CCSCCc1ccccn1)Nc1ccc(Cl)cc1 | -18% | nt | -18% | nt | nt | nt
CCc1ccc(CN2CCc3nc(Nc4ccc5c(c4)OCCO5)ncc3C2)cc1 | ? | nt | 23µM* | nt | nt | nt
Cc1cccc(/C=C/c2onc(C)c2S(=O)(=O)N2CCC(C(=O)N3CCCCC3)CC2)c1 | 29µM* | -8% | 18µM* | -15% | -15 | -1%
COc1ccc(CNC(=O)C2CC(C)=CCC2C(=O)O)cc1 (configuration not stated) | ? | 11% | -16% | 1% | 74 | 11%
Clc1ccc(-c2nnc(NCc3ccccc3)c3ccccc23)cc1 | ? | ? | ? | 15% | -94* | ?
CC(C)N(C(=S)NCc1ccccc1)C(C)C | -11% | 0% | ? | -14% | 27 | 7%
COc1ccc(-c2c(-c3ccc4c(c3)OCO4)noc2-c2ccsc2)cn1 | 13µM* | nt | 14µM* | nt | nt | nt
Cc1ccc(CSC2=Nc3ccccc3C3=NC(CCC(=O)N4CCN(c5ccccc5)CC4)C(=O)N23)cc1 (configuration not stated) | 21µM* | nt | 21µM* | nt | nt | nt
Cc1cccc(/C=C2\Oc3cc(OS(C)(=O)=O)ccc3C2=O)c1 | ? | -23% | ? | -1% | -56* | ?
Clc1cccc(COn2c(-c3ccc(Cl)cc3Cl)nc3ncccc32)c1 | ? | ? | 21µM* | -5% | 6 | -23%
Cc1ccc(S(=O)(=O)N2CCC(=O)N(CCOCc3cccc(Cl)c3)CC2)cc1 | ? | -3% | ? | -3% | -4 | -1%
NC(=O)C1CCN(C(=O)c2ccc(NS(=O)(=O)c3ccc(Br)s3)cc2)CC1 | 4% | 1% | 5% | 5% | 0 | 0%
Cc1nc(-c2ccc(C(=O)Nc3ccccc3F)cc2)cs1 | -18% | 21µM* | ? | -13% | -14 | 12µM*
Cc1ccc2c(c1)C(=O)C(=O)N2Cc1ccc(OCCC(C)C)cc1 | 0.41µM* | nt | 0.41µM* | nt | nt | nt
CC(NS(=O)(=O)c1ccccc1)C(c1cccs1)N1CCOCC1 (configuration not stated) | -3% | 12% | 4% | -1% | 4 | 0%
Cc1cccc2nc(-c3ccccc3)nc(N[C@@H](CO)c3ccccc3)c12 | ? | ? | ? | -5% | -63* | ?
Cc1ccc(NC(=O)Cn2c(=O)oc3ccccc32)c(C)c1 | 0% | -2% | 13µM* | 2% | -12 | 20%
CN(C(=O)c1ccc(Oc2ccc([N+](=O)[O-])cc2)cc1)C1CCCCC1 | ? | -11% | 23µM* | 2% | -20 | ?
CCCCN(C(=O)Cc1ccc(S(=O)(=O)N2CCOCC2)s1)c1c(N)n(CC(C)C)c(=O)[nH]c1=O | -2% | 6% | 0% | -1% | 23 | 0%
CCOC(=O)C1(Cc2ccccc2C)CCCN(C(=O)c2sccc2C)C1 (configuration not stated) | 18µM* | 0% | ? | 10% | 1 | 2%
Cc1cc(O)c2c(c1)O[C@@]1(C)CC[C@H]3C(C)(C)CCCC34CO[C@@H]2[C@H]41 (some centres not stated) | ? | nt | 17µM* | nt | nt | nt
CCOC(=O)[C@]12CCCC=C1N(CCC1=CCCCC1)C(=O)[C@H](CC(=O)N1CCCC1)C2 | 2.1µM* | -27% | 2.3µM* | nt | 30 | -19%
Cc1ccc(C(=O)N/N=C\C=C\c2ccc(Br)cc2)cn1 | -24% | -1% | ? | -11% | 20 | -15%
O=C(c1ccc(S(=O)(=O)Nc2cccc(C(F)(F)F)c2)cc1)N1CCN(c2ccccc2O)CC1 | ? | ? | 23µM* | 0% | ? | -16%
O=c1[nH]c(=S)[nH]c2c1C(c1ccc(F)cc1)OC(C1CCCCC1)C2 (configuration not stated) | ? | -9% | ? | nt | 11 | -9%
O=C(COc1ccccc1Cl)NCCCNC(=O)c1cnccn1 | -14% | 7% | -18% | 6% | 10 | 22%

Screening data (PubChem)
